This is a sample that favours compounds with a hit; in the whole collection about 19% have one here.
HT1080 IDH1KD tx: kills HT-1080 cells with IDH1 knockdown; 2% of 360,000 active; HT-1080 IDH1 knockdown viability, ATP luminescence, 48 h; AID 686971; Potency, µM (doses to about 46.1 µM), inactives show at the highest dose activity, negative = toxicity, most hits filed as cytotoxic;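 also: potency is read from the fitted curve at half-maximal effect; 0% = DMSO wells and -100% = cell-free medium wells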
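CellTiter-Glo luminescence after 48 h compound exposure at 37 degrees C of IDH1-knockdown HT-1080 cells in 5% FBS RPMI. %Activity scaled between DMSO wells and cell-free media wells, with curves fitted and assigned curve classes.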
TDP1 cell noCPT: qHTS for Inhibitors of human tyrosyl-DNA phosphodiesterase 1 (TDP1): qHTS in cells in absence of CPT; DT40 Tdp1-/- hTDP1 cells, no CPT, ATP luminescence, 48 h; Potency, µM (doses to about 46.2 µM), without a hit: at the top dose activity change, negative = growth inhibition, most hits filed as inhibitors; 15% of 420,000 active; also: potency is read from the fitted curve at half-maximal effect; nearly all actives have a fitted effect of over 55% in size
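DT40 Tdp1-/-;hTDP1 cells, no CPT (DMSO vehicle only), 400 cells/well; compounds pin-transferred; ≥48 hr, 37 °C; CellTiter-Glo 30 min RT dark, luminescence read.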
HT1080NT lethal: kills 2HG-producing HT-1080-NT fibrosarcoma cells; HT-1080-NT fibrosarcoma viability, CellTiter-Glo ATP luminescence, 48 h; Potency, µM (highest dose often 46.1 µM), inactives show at the top dose activity, negative = less viability, hits mostly cytotoxic; 1.6% of 360,000 active; AID 686970;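 also: NT is the 2HG producing partner of a matched IDH1 knockdown line; potency is read from the fitted curve at half-maximal effect; 0% = DMSO-treated cells and -100% = media-only wells without cells; nearly all actives have a fitted effect of over 55% in size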
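Compounds were tested in concentration-response format on HT-1080-NT cells for 48 hours at 37 degrees C. Cell viability came from CellTiter-Glo luminescence; curves were classified by r2, response magnitude and activity.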
DT40 TDP1 CPT: growth inhibition of DT40 Tdp1-/-;hTDP1 cells with camptothecin (screen for TDP1 inhibitors). chicken DT40 Tdp1-/-;hTDP1 cells + 20 nM CPT, ATP luminescence, 48 h. Potency, µM (titrated, usually from 46.2 µM), without a hit: at the top dose activity change, negative = growth inhibition, most hits filed as inhibitors. 12% of 420,000 active. AID 686979; also: potency is read from the fitted curve at half-maximal effect; nearly all actives have a fitted effect of over 55% in size
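Chicken DT40 Tdp1-/- cells complemented with human TDP1, 400 cells/well, exposed to compounds plus 20 nM camptothecin for at least 48 h at 37 C; viability read as ATP content by CellTiter-Glo luminescence.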
IL1B secr inh: inflammasome signaling inhibition, IL-1 beta readout; THP-1 LPS/ATP IL-1B secretion, AlphaLISA, 16 h; stronger effect = lower value; activity change, % at 57.5 µM; 4.7% of 360,000 active; in the data active = activity change below about -50%; inconclusive = mostly about -30% to -49%
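THP-1 cells pretreated 1 hr with compounds (up to 57.5 uM final), then stimulated with LPS (250 ng/mL final) plus ATP (1.25 mM final); secreted IL-1B measured by AlphaLISA after 16 hr, decreased signal indicating inhibition.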
Numbers without * were called inactive; u = inconclusive; x = no result shown. Unless noted, calls follow the shape of the dose curve; as a rule, active = well fitted curve in the direction sought with a large enough effect; inconclusive = small, poorly fitted or top-dose-only effect, or another doubt; inactive = no such curve, though single readings can be large; an effect the other way counts as inactive or inconclusive. Unless noted, % is scaled to controls: 0 for no effect and ±100 for the full control effect.

SMILES | HT1080 IDH1KD tx | TDP1 cell noCPT | HT1080NT lethal | DT40 TDP1 CPT | IL1B secr inh
COc1ccccc1N1CCN(C(=O)c2cccc(N3C(=O)C4C5C=CC(C5)C4C3=O)c2)CC1 (stereo not drawn) | 6% | u | 4% | u | 16
COc1ccc2c(c1)c(C(=O)CN(C)C)c(C)n2C | x | -18% | x | 0% | x
Cc1ccc(S(=O)(=O)n2c(N)nc3ccccc32)cc1 | -27% | -26% | -23% | u | 11
O=C(CNS(=O)(=O)c1ccc(Br)s1)NCC1COc2ccccc2O1 (stereo not drawn) | u | u | -4% | u | 34
CCC(C)NC(=O)c1cnn(-c2cccc(F)c2)c1-n1cccc1 (stereo not drawn) | x | 16µM* | x | 21µM* | x
COc1cc(-c2nc(-c3ccccc3)c(-c3cccs3)[nH]2)cc(OC)c1O | -2% | u | -2% | u | u
O=C(Nc1ccccc1Cl)c1cc(C2CCCN(C(=O)c3cccc(O)c3)C2)on1 (stereo not drawn) | 24% | -27% | 2% | u | 14
Cn1c(=O)c2c(nc(NCC3CCCC(CN)C3)n2Cc2ccc(Cl)cc2Cl)n(C)c1=O (stereo not drawn) | -29% | 5.8µM* | u | 4.6µM* | 13
COc1cc(OC)c(N(C)C(=O)CSc2c3c(nc4ccc(Cl)cc24)CCCC3)cc1Cl | x | u | x | 18µM* | x
Cc1ccc(OCC(=O)N2CCC3(CC2)CC(=O)c2ccccc2O3)cc1 | 1% | 13µM* | 3% | 21µM* | -2
O=C(c1ccncc1)N1CCN(c2cccc(C(F)(F)F)c2)CC1 | -6% | u | -5% | u | -2
COc1ccc2[nH]cc(CCNc3ncncc3-c3cccc(C#N)c3)c2c1 | x | u | x | 0.0046µM* | x
Cn1c(NCc2ccccc2)nc2cc(-c3cccc(C(F)(F)F)c3)sc2c1=O | 8% | 18µM* | 12% | u | 0
CCOc1ccc(OCCOc2ccc(/C=C/C(=O)O)cc2OCC)cc1 | 1% | 3% | -1% | 34% | -8
O=C(NCC1CCCO1)c1ccc(NC(=O)c2ccc([N+](=O)[O-])cc2)cc1 (stereo not drawn) | -2% | -20% | -1% | -2% | 12
CN(C)CC(C)(C)CNC(=O)c1cnn(-c2ncc3c(n2)-c2ccccc2CC3)c1-c1ccco1 | x | u | x | -20% | x
CCN(CC)S(=O)(=O)c1ccc(N2CCOCC2)c(NC(=O)c2ccccc2F)c1 | -7% | u | -9% | u | -6
CCCc1ccc(OCc2ccc(C(=O)NN)o2)c(OC)c1 | -18% | 23µM* | u | 6% | 26
O=C(Cn1c(-c2cccs2)cc2ccccc21)NCc1ccccc1Br | x | -81% | x | u | x
COc1ccc(C=CC(=O)c2ccc(OCc3ccccc3)c(OC)c2)cc1OC | u | 18µM* | -14% | 26µM* | -6
O=C(O)CC(Cc1ccccc1)C(=O)NCC12CC3CC(CC(C3)C1)C2 (stereo not drawn) | 9% | -10% | -1% | -10% | 5
COc1cc2c(cc1OC)C1=CC(=O)C(=O)N1C(C)(C)C2 | -7% | -18% | -10% | u | -19
CCc1cccc(OCC(=O)Nc2cc(S(=O)(=O)N3CCOCC3)ccc2N2CCCC2)c1 | 6% | u | 8% | u | -23
COc1ccc(NC(=O)CCCc2nnc3n(C)c(=O)c4sccc4n23)cc1 | 9% | -7% | 8% | -1% | 8
CN(CC(=O)Nc1cc(Cl)cc(Cl)c1)Cc1cccs1 | -11% | -22% | u | -7% | -17
Cc1ccc(S(=O)(=O)N2CCC(=O)N(CCOCc3cccc(C)c3)CC2)cc1 | -3% | u | 4% | 10µM* | -9
O=C1N[C@@H](c2ccccc2)COC(=O)[C@H](Cc2ccc(F)cc2)CC/C=C/C[C@@H]1CC(=O)N(CCO)Cc1ccccc1 | u | 16µM* | u | u | 0
CC(C)[C@H](NC(=O)OCc1ccccc1)C(=O)N[C@@H](Cc1c[nH]c2ccccc12)C(=O)O | 0% | 1% | 0% | 3% | 10
O=[N+]([O-])c1ccc(Cl)c(/C=N/N2CCN(Cc3ccccc3Cl)CC2)c1 | 0% | 21µM* | 1% | u | -7
COc1ccc(C(CCN2CCCC2)c2c(OC)cc(OC)c3c(-c4ccccc4)cc(=O)oc23)cc1 (stereo not drawn) | -3% | 16µM* | u | u | -6

Screening data (PubChem)
